Source: PubChem
SARS PLP yeast: qHTS of Yeast-based Assay for SARS-CoV PLP | S. cerevisiae expressing SARS-CoV PLpro, growth rescue | 0.19% of 330,000 active | Potency, µM (doses to about 32.9 µM), without a hit: top-dose activity, positive = growth rescue, actives largely listed as activators | AID 485353, 2010; calls by dose curve; also: potency is read from the fitted curve at half-maximal effect; 0% is about no effect; nearly all actives have a fitted effect of over 55% in size
LASV entry inh: qHTS for Inhibitors of binding or entry into cells for Lassa Virus. Lassa virus pseudotype entry inhibition, cell reporter. Potency, µM (series often up to 37.9 µM), for the others: top-dose activity change, negative = inhibition, usual class: inhibitors. 1.2% of 300,000 active. AID 540256, 2011; calls by dose curve; tested in HEK293 cells; also: potency is read from the fitted curve at half-maximal effect; % is scaled to controls: 0 for no effect and ±100 for the full control effect; nearly all actives have a fitted effect of over 50% in size
Marburg entry inh: qHTS for inhibitors of binding or entry into cells for Marburg Virus. Marburg virus pseudotyped entry inhibition, cell reporter. Potency, µM (doses to about 37.8 µM), without a hit: at the top dose activity change, negative = inhibition, hits mostly inhibitors. 1.8% of 300,000 active. AID 540276, 2011; calls by dose curve; tested in HEK293 cells; also: potency is read from the fitted curve at half-maximal effect; % is scaled to controls: 0 for no effect and ±100 for the full control effect
HCV inhibitor: qHTS Assay for Inhibitors of Hepatitis C Virus (HCV); Huh7.5.1 HCVcc-Cre infection, luciferase reporter, 44 h; Potency, µM (top dose mostly 41.8 µM), without a hit: top-dose activity change, negative = inhibition, usual class: inhibitors; 3.4% of 340,000 active; active = well fitted inhibition curve with a large enough effect; inconclusive = small, poorly fitted or top-dose-only effect, or another doubt; inactive = no such curve, though single readings can be large or run the other way; also: potency is read from the fitted curve at half-maximal effect; % is scaled to controls: 0 for no effect and ±100 for the full control effect
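A cell-based infection assay in which seeded cells (1,000 per well) receive test compound after 4 h, are inoculated with HCVcc-Cre at approximately 0.5 moi, and are incubated 44 h before luminescence detection.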
HCMV inh: qHTS Assay for inhibitors of the human cytomegalovirus (HCMV); HFF cells, HCMV-luciferase reporter, 72 h; active compounds read low; activity change, negative = inhibition, % at 57.5 µM; 4.5% of 410,000 active; AID 1259415, 2018; in the data active = activity change below about -60%; inconclusive = no clear call, values can overlap the other calls; inactive = above about -39%; also: % is scaled to controls: 0 for no effect and ±100 for the full control effect
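Two-dose cell screen: HFF monolayers treated with compounds and infected with luciferase-expressing HCMV at 1 PFU/cell, 72 h at 37C, then lysed for luciferase measurement.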
FMDV antiviral: High Throughput Screening for Foot and Mouth Disease Virus Antivirals | FMDV antiviral cell-based qHTS | Potency, µM (titrated, usually from 57.9 µM), for the others: at the top dose activity change, negative = inhibition, actives largely listed as inhibitors | 1.2% of 410,000 active; calls by dose curve; tested in HEK293T cells; also: read-out not given here; potency is read from the fitted curve at half-maximal effect; % is scaled to controls: 0 for no effect and ±100 for the full control effect; nearly all actives have a fitted effect of over 45% in size
* marks the source's active call; other numbers are inactive results; [ ] = remark or other dose. An excerpt weighted towards active compounds, which were near 8% of everything screened.

For COc1cc2c(cc1OC)[C@@H]1C(=O)c3ccc4c(c3O[C@@H]1CO2)C[C@H](C(C)C)O4 the results were SARS PLP yeast -3%, LASV entry inh inconclusive, Marburg entry inh 7.1µM*, HCV inhibitor 0.32µM*, HCMV inh -94* and FMDV antiviral inconclusive.
`O=C(Nc1c(Cl)ccc2nsnc12)c1ccc(Br)o1` gave HCMV inh -32 and FMDV antiviral -11%.
`COc1ccc(-c2ccc3ccccc3n2)cc1` gave SARS PLP yeast -2%, LASV entry inh inconclusive, Marburg entry inh inconclusive, HCV inhibitor inconclusive, HCMV inh 42 and FMDV antiviral -15%.
Cc1nnc(SCC(=O)c2c[nH]c3ccccc23)n1C1CC1 was read as SARS PLP yeast 4%, HCV inhibitor 20%, HCMV inh 20 and FMDV antiviral 14%.
For Cc1ccc(NC2=Nc3ccccc3CS2)cc1 the results were SARS PLP yeast 0%, LASV entry inh inconclusive, Marburg entry inh 10µM*, HCV inhibitor -12%, HCMV inh -3 and FMDV antiviral -28%.
For CC(=O)Nc1sc(-c2ccccc2)nc1-c1ccccc1 the results were SARS PLP yeast -3%, LASV entry inh -1%, Marburg entry inh -17%[14.2 µM], HCV inhibitor 11µM*, HCMV inh -37 and FMDV antiviral -4%.
Screening O=C(O)CSCc1nc2ccccc2[nH]1 returned SARS PLP yeast 2%, HCV inhibitor 24%, HCMV inh -3 and FMDV antiviral 1%.
Screening COc1ccc(NC(=O)c2sc(SCc3ccccc3)nc2N)cc1 returned SARS PLP yeast -3%, LASV entry inh inconclusive, Marburg entry inh -2%, HCV inhibitor 14%, HCMV inh 6 and FMDV antiviral -7%.
Screening CCCCNS(=O)(=O)c1ccc2nc(-c3cccnc3)cc(C(=O)NCCC)c2c1 returned LASV entry inh -1%[46.1 µM], HCMV inh -66* and FMDV antiviral 85%.
For Cc1ccsc1/C=N\NC(=O)c1n[nH]c2c1CCC2 the results were SARS PLP yeast -14%, LASV entry inh 6.3µM*, Marburg entry inh 2.8µM*, HCV inhibitor inconclusive, HCMV inh 42 and FMDV antiviral 0%.
`O=C(O)c1ccccc1SSc1ccccc1C(=O)O` gave SARS PLP yeast 1%, LASV entry inh -7%[46.1 µM], Marburg entry inh 20%[46.1 µM], HCV inhibitor 16%, HCMV inh -26 and FMDV antiviral 4%.
CC(=O)c1cccc(NC(=O)Nc2cccnc2)c1 was read as SARS PLP yeast -2%, LASV entry inh 4%, Marburg entry inh 5%, HCV inhibitor 1%, HCMV inh -77* and FMDV antiviral 20%.
C=CCOC(=O)C1=C(C)N=C2SCCC(=O)N2C1/C=C/c1ccccc1 (stereo unspecified) was read as SARS PLP yeast 1%, HCV inhibitor inconclusive, HCMV inh -103* and FMDV antiviral 1%.
For CCOc1ccc(N2CC(C(=O)Nc3ccc(F)cc3F)CC2=O)cc1 (stereo unspecified) the results were SARS PLP yeast 0%, LASV entry inh -3%, Marburg entry inh inconclusive, HCV inhibitor 9%, HCMV inh -102* and FMDV antiviral 47%.
CC(Sc1nc2c(cc1C#N)CCCCC2)C(=O)O (stereo unspecified) was read as SARS PLP yeast 0%, LASV entry inh 1%[46.1 µM], Marburg entry inh 3%[46.1 µM], HCV inhibitor 17%, HCMV inh -24 and FMDV antiviral -25%.
Screening C=CCNc1nc(C)c(CNc2c(C)cc(C)cc2C)nc1C#N returned SARS PLP yeast -3%, HCV inhibitor 2%, HCMV inh 43 and FMDV antiviral -10%.
For COc1cc(NS(=O)(=O)c2ccc(C)c(C)c2)c(OC)cc1Cl the results were SARS PLP yeast -24%, LASV entry inh -26%, Marburg entry inh inconclusive, HCV inhibitor -9%, HCMV inh -69* and FMDV antiviral -2%.
For O=C1OC(c2ccccc2)=C/C1=C/N1CCOCC1 the results were SARS PLP yeast -10%, LASV entry inh 8%, Marburg entry inh 13%, HCV inhibitor -13% and HCMV inh 36.
For Cc1ccccc1-c1ccnc2[nH]n(-c3ccccc3)c(=O)c12 the results were SARS PLP yeast 0%, LASV entry inh 11%[46.1 µM], Marburg entry inh 11%[46.1 µM], HCV inhibitor 15%, HCMV inh 57 and FMDV antiviral 8%.
CCCSc1ccccc1C(=O)N1CCN(C(=O)c2ccco2)CC1 was read as SARS PLP yeast 2%, LASV entry inh inconclusive, Marburg entry inh -24%[46.1 µM], HCV inhibitor 3%, HCMV inh -101* and FMDV antiviral -9%.
`O=C(Nc1ccc(S(=O)(=O)N2CCOCC2)cc1)C1CC(=O)N(c2ccc(F)cc2)C1` (stereo unspecified) gave SARS PLP yeast -1%, LASV entry inh 14%, Marburg entry inh inconclusive, HCV inhibitor -3%, HCMV inh -18 and FMDV antiviral 16%.
For Cc1ccc(/C=N/NC(=O)Cn2nnc(N)n2)o1 the results were SARS PLP yeast 0%, LASV entry inh -3%, Marburg entry inh -7%, HCV inhibitor 16%, HCMV inh 15 and FMDV antiviral -6%.
`Nc1nc2ccccc2n1C(=O)c1ccc(F)cc1` gave SARS PLP yeast -2%, LASV entry inh 7.1µM*, Marburg entry inh inconclusive, HCV inhibitor -1%, HCMV inh -38 and FMDV antiviral -66%.
For COc1ccc(NC(=O)CCN2C(=O)c3ccccc3C2=O)c(OC)c1 the results were SARS PLP yeast -2%, LASV entry inh 2%, Marburg entry inh -3%, HCV inhibitor 1%, HCMV inh 6 and FMDV antiviral 5%.
Screening Brc1ccc2ncnc(NCc3ccco3)c2c1 returned SARS PLP yeast -8%, LASV entry inh inconclusive, Marburg entry inh inconclusive, HCV inhibitor 25µM*, HCMV inh -87* and FMDV antiviral 14µM*.
Screening CC(=O)Nc1ccc(NC(=O)C2Cc3ccccc3N2C(=O)c2ccccc2)cc1 (stereo unspecified) returned LASV entry inh 3%[46.1 µM], HCMV inh 14 and FMDV antiviral -3%.
Cn1nnc2cc(NC(=O)Nc3cccc(Cl)c3)ccc21 was read as SARS PLP yeast -1%, HCV inhibitor 0%, HCMV inh -102* and FMDV antiviral 31%.
CCOC(=O)Cc1c(C)nc2cc(-c3ccc(C(C)(C)C)cc3)[nH]n2c1=O was read as SARS PLP yeast -12%, LASV entry inh 2%, Marburg entry inh inconclusive, HCV inhibitor 13µM*, HCMV inh -29 and FMDV antiviral 1%.
